Results as given in PubChem BioAssay AID1159580 (chemical genetic matrix, 2015).
“And” between values parts separate entries of the source, which are not always exact repeats. Identical values can stand only once. Hit rate of the full screen: of about 5,500 compounds, about 2,000 (36%) were called active. About 18% were inconclusive and are not listed. Cut-off read from the data, not from the text of the source: active = normalized growth mostly below about 0.91 (no sharp cut-off); inconclusive = no clear call, values can overlap the other calls; inactive = mostly above about 0.92. The list shows a part of the results.

Assay: chemical genetic growth profiling, strain panel (AID 1159580);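 note: tested at 20 µM; growth read once vehicle control cultures reached saturation at 30 °C; 1 = growth at the plate median or of vehicle wells; lower values mean less growth of the strain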
Conditions: S. cerevisiae deletion strains, growth OD

Measured: normalized growth

CCC1(CC)C(=O)C=CNC1=O
inactive: locus YAL021C, strain ccr4, stronger effect = lower value 0.998 | locus YAL026C, strain drs2, stronger effect = lower value 0.996 | locus YAL030W, strain snc1, stronger effect = lower value 1 | locus YBL061C, strain skt5, stronger effect = lower value 1.01 | locus YBR009C, strain hhf1, stronger effect = lower value 1.02 | locus YBR021W, strain FUR4, stronger effect = lower value 1.02 | locus YBR023C, strain chs3, stronger effect = lower value 0.994 | locus YBR171W, strain sec66, stronger effect = lower value 0.985 | locus YBR229C, strain ROT2, stronger effect = lower value 1.01 | locus YBR231C, strain swc5, stronger effect = lower value 0.997 | locus YBR279W, strain paf1, stronger effect = lower value 1 | locus YCL011C, strain gbp2, stronger effect = lower value 0.992 | locus YCL016C, strain dcc1, stronger effect = lower value 0.998 | locus YCL029C, strain bik1, stronger effect = lower value 1.01 | locus YCL061C, strain MRC1, stronger effect = lower value 0.999 | locus YCL069W, strain vba3, stronger effect = lower value 0.993 | locus YCR088W, strain abp1, stronger effect = lower value 0.986 | locus YDL005C, strain med2, stronger effect = lower value 0.999 | locus YDL035C, strain GPR1, stronger effect = lower value 1.02 | locus YDL040C, strain nat1, stronger effect = lower value 0.999 | locus YDL074C, strain BRE1, stronger effect = lower value 0.977 | locus YDL101C, strain DUN1, stronger effect = lower value 1 | locus YDL134C, strain PPH21, stronger effect = lower value 1.03 | locus YDL185W, strain tfp1, stronger effect = lower value 1.02 | locus YDL192W, strain arf1, stronger effect = lower value 1.01 | locus YDR001C, strain nth1, stronger effect = lower value 0.997 | locus YDR069C, strain doa4, stronger effect = lower value 1.02 | locus YDR101C, strain arx1, stronger effect = lower value 0.988 | locus YDR137W, strain rgp1, stronger effect = lower value 1.03 | locus YDR159W, strain sac3, stronger effect = lower value 1.02 | locus YDR162C, strain NBP2, stronger effect = lower value 1.02 | locus YDR195W, strain ref2 0.985 | locus YDR297W, strain sur2, stronger effect = lower value 0.995 | locus YDR318W, strain mcm21, stronger effect = lower value 1.01 | locus YDR334W, strain swr1, stronger effect = lower value 0.959 | locus YDR335W, strain msn5, stronger effect = lower value 0.997 | locus YDR388W, stronger effect = lower value 1.01 | locus YDR392W, strain spt3, stronger effect = lower value 0.945 | locus YDR502C, strain sam2, stronger effect = lower value 0.995 | locus YEL003W, strain gim4, stronger effect = lower value 0.994 | locus YEL037C, strain rad23, stronger effect = lower value 0.991 | locus YEL061C, strain CIN8 (second series), stronger effect = lower value 0.992 | locus YEL061C, strain CIN8, stronger effect = lower value 1 | locus YER015W, strain faa2, stronger effect = lower value 1 | locus YER016W, strain bim1, stronger effect = lower value 0.999 | locus YER110C, stronger effect = lower value 1.03 | locus YER111C, strain swi4, stronger effect = lower value 1.01 | locus YER155C, strain BEM2 (second series), stronger effect = lower value 0.992 | locus YER155C, strain BEM2, stronger effect = lower value 1 | locus YER167W, strain BCK2, stronger effect = lower value 1.02 | locus YFR010W, strain ubp6, stronger effect = lower value 0.985 | locus YGL078C, strain dbp3, stronger effect = lower value 1.02 | locus YGL086W, strain mad1, stronger effect = lower value 0.99 | locus YGL167C, strain pmr1, stronger effect = lower value 1 | locus YGL173C, strain kem1, stronger effect = lower value 1.01 | locus YGL227W, strain vid30, stronger effect = lower value 1 | locus YGL240W, strain doc1, stronger effect = lower value 1.02 | locus YGL248W, strain PDE1, stronger effect = lower value 0.987 | locus YGL253W, strain hxk2, stronger effect = lower value 0.985 | locus YGR078C, strain PAC10, stronger effect = lower value 0.97 | locus YGR135W, strain pre9, stronger effect = lower value 1.05 | locus YGR252W, strain gcn5, stronger effect = lower value 0.996 | locus YHR013C, strain ard1, stronger effect = lower value 1.03 | locus YHR027C, strain rpn1, stronger effect = lower value 0.982 | locus YHR030C, strain SLT2, stronger effect = lower value 1.01 and 1 | locus YHR079C, strain IRE1 (second series), stronger effect = lower value 1.01 | locus YHR079C, strain IRE1, stronger effect = lower value 1.01 | locus YHR094C, strain hxt1, stronger effect = lower value 1.02 | locus YHR129C, strain ARP1, stronger effect = lower value 1.01 | locus YHR142W, strain chs7, stronger effect = lower value 0.964 | locus YHR200W, strain rpn10, stronger effect = lower value 1.01 | locus YIL066C, strain RNR3, stronger effect = lower value 0.996 | locus YIL073C, strain SPO22, stronger effect = lower value 1.07 | locus YIL125W, strain kgd1, stronger effect = lower value 0.999 | locus YIR030C, strain dcg1, stronger effect = lower value 1.01 | locus YJL092W, strain hpr5, stronger effect = lower value 0.992 | locus YJL095W, strain BCK1 (second series), stronger effect = lower value 0.996 | locus YJL095W, strain BCK1, stronger effect = lower value 0.976 and 1.01 | locus YJL115W, strain asf1, stronger effect = lower value 0.973 | locus YJL129C, strain trk1, stronger effect = lower value 0.993 | locus YJL134W, strain LCB3, stronger effect = lower value 1 | locus YJL154C, strain vps35, stronger effect = lower value 0.983 | locus YJL164C, strain tpk1, stronger effect = lower value 1.01 | locus YJL166W, strain qcr8, stronger effect = lower value 1 | locus YJL168C, strain set2, stronger effect = lower value 1 | locus YJL187C, strain SWE1 (second series), stronger effect = lower value 0.982 | locus YJL187C, strain SWE1, stronger effect = lower value 1.01 | locus YJR043C, strain POL32, stronger effect = lower value 0.994
